From PubChem
S1P4 ag = human S1P4 receptor agonism. 220,000 tested, 0.35% active. S1P4-expressing cell line, agonist reporter assay. O95977. AID 1509. activation, % at 4.98 µM; in the data active means activation above about 11%;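 further: 0% = DMSO vehicle and 100% = reference agonist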
EP2 antag = inhibitors of human EP2 prostaglandin E2 receptor | P43116 | C6 glioma cells expressing human EP2, cAMP TR-FRET; cells stimulated with saturating PGE2 | inhibition, % at 25 µM | 260,000 tested, 0.52% active;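 active means percent inhibition above 40 after rounding to a whole number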;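 further: rat C6 glioma host cells with rolipram phosphodiesterase inhibitor present; the protocol text gives 20 µM as final concentration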
S1P3 antag = S1P3 (human) receptor antagonism. AID 485. 170,000 tested, 0.27% active. inhibition, % at 4.98 µM. Q99500. CHO S1P3 NFAT-BLA reporter, FRET fluorescence, antagonist mode;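 active means inhibition above the plate cutoff, the mean inhibition of test wells on that plate plus 3 SD, cut at about 28% in these data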;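 further: cells challenged with S1P at its EC80 of 0.8 µM; blue over green emission ratio from cleaved BLA substrate after 4 h stimulation; 0% = S1P-stimulated wells and 100% = unstimulated DMSO-only wells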
Target sequence (Q99500 whole entry, looked up): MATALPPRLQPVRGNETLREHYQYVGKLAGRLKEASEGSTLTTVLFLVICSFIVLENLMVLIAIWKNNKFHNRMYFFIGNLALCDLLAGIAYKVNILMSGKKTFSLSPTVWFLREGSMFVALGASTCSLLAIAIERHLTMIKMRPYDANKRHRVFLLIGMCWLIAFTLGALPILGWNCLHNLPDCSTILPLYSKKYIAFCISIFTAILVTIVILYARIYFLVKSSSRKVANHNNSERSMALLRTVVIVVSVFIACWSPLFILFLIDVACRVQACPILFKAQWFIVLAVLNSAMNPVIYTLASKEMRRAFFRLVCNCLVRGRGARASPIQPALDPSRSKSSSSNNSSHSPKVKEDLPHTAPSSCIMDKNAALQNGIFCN
S1P4 antagonist = antagonists of human S1P4 receptor; O95977; S1P4-expressing cells, antagonist mode, reporter read-out; inhibition, % at 4.98 µM; 220,000 tested, 0.26% active; in the data active means inhibition above about 29%;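 further: 0% = wells stimulated with agonist and 100% = vehicle wells without agonist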
EP2 mod = EP2 receptor (human) modulation; P43116; EP2-expressing cells, cAMP HTRF FRET, PGE2 co-stimulation; induction, % at 25 µM; 260,000 tested, 0.83% active; AID 940;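 active means compounds whose cAMP rise, as percent of the full-agonist control response, exceeds 60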;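 further: rat C6 glioma line stably carrying human EP2 under a CMV promoter; the protocol text gives 20 µM as final concentration; 100% = response of wells given 1 µM PGE2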
An asterisk follows results filed as active; . = no result shown; ! = not active in a repeat. The list is not random: actives were taken first. Their share in the collection is about 1.9%.

SMILES	S1P4 ag	EP2 antag	S1P3 antag	S1P4 antagonist	EP2 mod
COc1ccc2c(c1OC)C(=O)O[C@H]2[C@H]1c2c(cc3c(c2OC)OCO3)CCN1C	.	10	.	.	68*
CCOC(=O)C1CCCN(C(=O)Cn2sc3nc(C)cc(C)c3c2=O)C1 (centres undefined)	-2	115*	-3	-3	-15
CC1=N[C@@](C)(COC(=O)[C@]2(C)N[C@](C)(CO)CO2)COC1=O	.	48*	.	.	32
CCOc1ccc(-c2nnn(CC(=O)NCc3ccco3)n2)cc1	1	8	22	-10	-32
CC(C)(C)C(=O)NC1CCN(CC(N)=O)CC1	.	9	.	.	-38
O=[N+]([O-])c1cc(S(=O)(=O)N2CCCCCC2)ccc1Cl	-5	5	-20	86*	16
CC(=O)N1CCCc2cc(C(O)CN3CCN(c4ccccc4F)CC3)ccc21 (centres undefined)	.	10	.	.	-15
Nc1nc(N)c2cc(Sc3ccc4ccccc4c3)ccc2n1	2	53*	3	-11	-44
Nc1c(C(=O)NCC(=O)O)sc2nc3c(cc12)CCCC3	.	13	.	.	-1
COc1ccc(C2C(C#N)=C(C)NC3=C2C(=O)c2ccccc23)cc1 (centres undefined)	1	49*	.	-2	-8
COc1ccc(C(=O)NC(=S)Nc2ccc(S(=O)(=O)Nc3nc(C)cc(C)n3)cc2)cc1	.	70*	.	.	-98
COc1ccc(C2C(C#N)=C(N)OC3=C2C(=O)CCC3)cc1Cl (centres undefined)	.	5	.	.	24
C=CCN=C1S/C(=C/c2cccc([N+](=O)[O-])c2)C(=O)N1CC=C	-1	9	-2	12	64*
Cc1ccc(NCc2nnc(SCC(=O)O)n2C)cc1Cl	.	3	.	.	6
CCOc1ccc(-c2cc(C(=O)Nc3n[nH]c(-c4cccs4)c3C)[nH]n2)cc1	.	5	.	.	-44
Cc1cccc(C2(c3cccc(C)c3)OC(=O)c3ccccc32)c1	1	1	.	2	38
Nc1sc2c(c1C(=O)c1ccc(Cl)cc1)CCC2	.	15	.	.	83*
CC[C@H](Cn1nc(-c2cccs2)ccc1=O)NC(=O)c1ccc2c(c1)n(C)c(=O)n2C	.	.	.	.	9
CCOc1ccc(NC(=O)Nc2ccc3nsnc3c2)cc1	0	1	10	5	-68
CO/N=C\C(=N\Nc1ccc(OC)cc1)C(=O)c1ccccc1	0	11	.	-1	62*
CN(c1nnc(N)s1)C1CCCCC1	1	3	95*	-3	13
CCc1c(C)sc2nc(C(C)C)n3c(=O)n(Cc4ccncc4)nc3c12	.	.	.	.	61*
Fc1cccc(F)c1/C=N/NC(=S)Nc1cccnc1	1	16	-22	-10	-15
O=C(CN1C(=O)c2ccccc2C1=O)[C@@H](O)CN1C(=O)c2ccccc2C1=O	.	46*	.	.	18
Clc1ccccc1-c1ncnc2ccc(Br)cc12	0	17	-27	5	64*!
SMILES	S1P4 ag	EP2 antag	S1P3 antag	S1P4 antagonist	EP2 mod
Nc1ccc(N(S(=O)(=O)c2ccccc2)S(=O)(=O)c2ccccc2)c(Cl)c1	.	44*	.	.	-15
CC(C)CCCC(C)C1CCC2C3=CC[C@H]4C[C@@H](O)CC[C@]4(C)C3CC[C@@]21C (some centres undefined)	.	13	.	.	19
CCN(CC)C(=S)SSC(=S)N(CC)CC	-1	60*!	-1	10	-36
CCCC(c1nnnn1Cc1ccco1)N1CCN(c2cc(Cl)ccc2C)CC1 (centres undefined)	-1	8	60*	9	22
O=C(C1CCC1)N1CCC(c2nc3c(nnn3Cc3c(Cl)cccc3Cl)c(=O)[nH]2)CC1	.	8	.	.	35
CC(=O)c1sc(C(C)(C)C)cc1NC(=O)c1ccccc1C(=O)O	0	20	3	-2	77*
Cc1ccccc1S(=O)(=O)Nc1nc2ccccc2nc1N1CCc2ccccc2C1	3	12	-2	-18	61*
COC(=O)c1c(NC(=O)COc2ccccc2)sc(C(=O)NC2CCCCC2)c1C	.	7	.	.	21
CS(=O)(=O)N1CCC(C(=O)NC2CC3(CCCC3)Oc3ccccc32)CC1 (centres undefined)	.	3	.	.	-21
NC(=O)c1cc2ccccc2oc1=NCc1ccccc1	-1	18	.	2	26
CC1=NNC(=S)NCCCN2CCN(CCCNC(=S)NN=C(C)C=NNC(=S)NCCCN3CCN(CCCNC(=S)NN=C1)CC3)CC2	.	45*	.	.	56
CCC(C)(C)NC(=O)c1ccc2c(c1)N(CC(=O)Nc1ccc(F)cc1)C(=O)C(C)(C)O2	.	8	.	.	-13
C=CCn1c(SCC(=O)Nc2ccccc2OC)nc2sc3c(c2c1=O)CCC3	.	9	.	.	-93
CCCc1cc(=O)[nH]c(Nc2ccc(OC)c(Cl)c2)n1	-1	3	92*	-34	9
CC1=NN(C(=O)COc2cc(C)ccc2C(C)C)C(O)(c2ccccc2)C1 (centres undefined)	2	3	4	0	61*
COc1ccc2c(c1)Cc1cc(N=[N+]([O-])c3ccc4c(c3)Cc3cc(OC)ccc3-4)ccc1-2	.	114*	.	.	-80
CN1CCN(c2nc3c(c(=O)[nH]c(=O)n3C)n2C)CC1	.	10	.	.	4
CC(C)(C)c1ccc(C(=O)NCc2cccnc2)cc1	-1	8	75*	-3	-9
CCN(CC)CCNc1nc2c(c(=O)[nH]c(=O)n2C)n1Cc1ccccc1Cl	.	6	.	.	-17
O=C(O)c1ccc(CNCc2ccccc2Cl)cc1	2	10	.	-12	26
COc1ccc(CN[C@@H]2CCC(=O)N[C@H]2c2cc(F)cc(F)c2)c(O)c1	.	7	.	.	-47
c1ccc(CCNc2nc(-c3ccncc3)nc3ccccc23)cc1	0	46*	9	-1	-29
COc1ccc(Br)cc1-c1nc(CCl)cs1	-1	30	-8	4	63*
O=C(c1ccco1)c1cn(CC(=O)N2CCCCCC2)c2ccccc12	1	5	-16	3	-18
COc1ccc(OC)c(S(=O)(=O)NCCO)c1	2	9	-12	-1	12
SMILES	S1P4 ag	EP2 antag	S1P3 antag	S1P4 antagonist	EP2 mod
CCOC(=O)/C(=C\c1cn(C)c2ccccc12)[N+](=O)[O-]	1	42*	2	-3	-90
O=C(CN1CCCC1)Nc1ccccc1Sc1ccccc1	-1	9	5	10	61*
COc1cccc(-c2cc(C(=O)Nc3c(C)nn(Cc4ccccc4)c3C)no2)c1	-2	7	54*	6	-27
COc1nc(Nc2nc3ccccc3c(=O)[nH]2)nc2ccc(C)cc12	-1	7	70*	-9	-8
CC1(C)N=C(N)N=C(N)N1c1cccc(OCc2cccc(N)c2)c1	.	54*	.	.	-2
COc1ccc(/C=C/C(=O)NC(=S)Nc2ccc(S(=O)(=O)Nc3cc(OC)ncn3)cc2)cc1	1	64*	-20	-7	-77
Cc1ccc2[nH]c(=O)c(CN(Cc3ccccc3Cl)Cc3nnnn3C3CCCC3)cc2c1	.	5	.	.	74*
CC(C)c1onc(C(=O)N2CCOCC2)c1[N+](=O)[O-]	-1	5	-4	-7	5
Cc1ccc(C2=NOC(=O)/C2=C\C=C\c2ccccc2)cc1	0	98*	-25	1	-38
Cc1ccc2cc(C#N)c(N3CCCN(C(=O)c4cccs4)CC3)nc2c1	.	14	.	.	22
ONC(=Nc1ccccc1Cl)c1ccccc1Cl	0	7	2	10	71*
CC(=O)C1=C(C)NC(SCSc2ccccc2)=C(C#N)C1c1cccnc1 (centres undefined)	0	9	-13	1	14
